Experimental data as given in PMC4336329 (PLoS ONE, 2015).
In all, about 310,000 compounds went through this assay and about 14,000 (4.5%) showed an effect of 50% or more. Effects have a minus sign here. This excerpt belongs to a sample that is enriched for strong results.

molecular target: human ether-à-go-go-related gene (hERG) potassium channel (human, UniProt Q12809); test: primary screen, population patch clamp on CHO cells stably expressing hERG; higher = less effect of the substance
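Also: peak tail current of the secondary pulse compared with the same well before compound.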

Sequence of human ether-à-go-go-related gene (hERG) potassium channel (Q12809 whole entry, looked up): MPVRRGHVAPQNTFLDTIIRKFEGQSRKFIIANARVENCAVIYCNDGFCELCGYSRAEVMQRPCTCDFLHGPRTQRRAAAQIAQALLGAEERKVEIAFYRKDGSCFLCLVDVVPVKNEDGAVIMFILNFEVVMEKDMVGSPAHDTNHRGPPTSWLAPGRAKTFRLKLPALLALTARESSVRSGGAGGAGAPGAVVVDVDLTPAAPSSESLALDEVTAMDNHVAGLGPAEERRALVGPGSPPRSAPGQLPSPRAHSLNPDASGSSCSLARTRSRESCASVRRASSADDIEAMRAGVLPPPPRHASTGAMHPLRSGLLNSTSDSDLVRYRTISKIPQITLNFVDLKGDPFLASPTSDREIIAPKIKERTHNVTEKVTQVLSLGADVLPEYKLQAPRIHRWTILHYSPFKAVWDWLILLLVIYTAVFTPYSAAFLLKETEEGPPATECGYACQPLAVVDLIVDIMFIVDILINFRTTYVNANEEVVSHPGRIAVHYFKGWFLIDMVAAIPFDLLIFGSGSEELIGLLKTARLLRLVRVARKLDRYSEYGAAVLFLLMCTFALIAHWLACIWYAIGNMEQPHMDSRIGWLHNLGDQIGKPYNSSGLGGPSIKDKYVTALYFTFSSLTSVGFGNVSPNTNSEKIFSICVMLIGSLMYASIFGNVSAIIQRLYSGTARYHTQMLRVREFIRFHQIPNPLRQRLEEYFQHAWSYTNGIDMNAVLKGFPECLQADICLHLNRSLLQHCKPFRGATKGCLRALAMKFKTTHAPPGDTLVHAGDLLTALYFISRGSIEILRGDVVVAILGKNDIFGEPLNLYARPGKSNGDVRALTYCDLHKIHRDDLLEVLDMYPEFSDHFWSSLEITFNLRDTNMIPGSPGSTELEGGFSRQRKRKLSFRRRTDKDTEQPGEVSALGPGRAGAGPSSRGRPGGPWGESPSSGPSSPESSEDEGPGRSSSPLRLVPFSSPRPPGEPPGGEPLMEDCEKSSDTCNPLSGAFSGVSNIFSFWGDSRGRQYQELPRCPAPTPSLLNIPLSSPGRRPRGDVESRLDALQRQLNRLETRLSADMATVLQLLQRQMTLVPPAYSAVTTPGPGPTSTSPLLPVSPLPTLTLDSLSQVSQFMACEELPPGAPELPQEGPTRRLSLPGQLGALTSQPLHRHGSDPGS

SMILES	hERG current change (%, negative = inhibition) at 10uM
COc1ccc(/C=C(/NC(=O)/C=C/c2ccccc2)C(=O)O)cc1	24.9%
COc1ccc2nc(SCc3cccc(C)c3)nc(C)c2c1	-10.9%
Cc1ccc(-c2onc(C)c2C)cc1S(=O)(=O)N1CCOc2ccccc21	9.26%
COc1ccccc1N(C)S(=O)(=O)c1ccc(C(=O)OC(C)C(=O)NCc2ccc3c(c2)OCO3)cc1 (stereo not drawn)	-41.6%
COc1ccccc1CNC(=O)C1CCN(c2nc3ccccc3o2)CC1	-9.09%
Cn1nc(-c2ccc(C(=O)NC3CCCCC3)cc2)c2ccccc2c1=O	-52.4%
COc1ccccc1-n1c(=O)c2c3c(sc2n2c(=S)[nH]nc12)CCC3	21.1%
O=C(c1ccco1)N1CCN(Cc2nc(-c3cccs3)no2)CC1	-38.1%
Cc1ccccc1OCCC(=O)OCC(=O)Nc1cc(S(=O)(=O)N2CCOCC2)ccc1Cl	-27.8%
Cl.O.Oc1ccc2c3c1O[C@H]1c4[nH]c5ccccc5c4C[C@@]4(O)C(C2)N(CC2CC2)CC[C@]314	-55.4%
Cc1cccc(N(Cc2ccccc2)C(=O)c2ccc(F)c(S(=O)(=O)N3CCOCC3)c2)c1	-50.5%
C=CC(C)(C)O[C@@H]1O[C@H](CO)[C@@H](O)[C@H](O)[C@H]1O	40.6%
Cc1ccc(C(=O)NNC(=O)c2ccc(-n3cncn3)c([N+](=O)[O-])c2)cc1	12.2%
Cc1ccc(S(=O)(=O)Nc2ccc3c(c2)nc(CN2CCCC2)n3C)cc1	-46.5%
O=C(C1=C[C@H](C2CC2)C[C@H](OCc2ccc(CO)cc2)O1)N1CCN(Cc2ccccc2)CC1	-62.7%
CCOC(=O)c1c(C)n(C)c2cc(Br)c(O)c(O)c12	8.12%
COCCn1cc(C(=O)NCc2ccco2)c2c3ccccc3n(C)c2c1=O	-20.6%
CCCn1c(=O)c2c(nc3n2CC(C)CN3Cc2ccccc2)n(C)c1=O (stereo not drawn)	-39.4%
Cc1ccccc1CN1CCCC(C(=O)Nc2ccccc2Oc2cccnc2)C1 (stereo not drawn)	0.0346%
COC(=O)c1ccc(Oc2nc(NC(C)C)nc(N(C)C)n2)cc1	12.5%
CCOc1ccc(CN(C)CC(=O)NCc2ccc(F)cc2)cc1	-74%

SMILES	hERG current change (%, negative = inhibition) at 10uM
CC1(C)CC(=O)c2cc(N=C/C(C(=O)c3ccccc3)=C(\O)c3ccccc3)c(=O)oc2C1	17.6%
CN1CCN(CCCNC(=O)Cn2ncc3c4ccccc4n(C)c3c2=O)CC1	12%
Cc1noc(C)c1COc1ccc(C(=O)OCc2nnc(-c3ccc(Cl)cc3)o2)cc1	10.1%
O=C(NCc1ccccc1)[C@]1(C(F)(F)F)C[C@H](CCc2ccccc2)CCCO1	3.84%
Cc1ccc(C(=O)NCC(=O)OCC(=O)c2ccccc2)s1	-12.6%
O=c1[nH]c2ccccc2nc1/C=C(\O)c1cccs1	19.5%
Cl.c1ccc(CCNCc2ccccc2)cc1	-9.4%
COc1ccc(S(=O)(=O)N2CCCOC2CNC(=O)C(=O)NCCc2ccco2)cc1 (stereo not drawn)	4.42%
COc1cccc(C(c2c(O)nc(SC)n(C)c2=O)c2c(O)nc(SC)n(C)c2=O)c1	0.717%
CCC12CN(C(=O)c3ccc(C)cc3)CC(CC)(CN(C(=O)c3ccc(C)cc3)C1)C2=O	-33.3%
CCN(CC)CCOC(=O)c1cccc(Cl)c1.Cl	-32.4%
C[C@H]1CN=C(Nc2ccccc2)N1CCc1ccc(F)cc1	-46.3%
CSc1ccccc1NC(=O)COC(=O)Cn1cc(C(F)(F)F)ccc1=O	4.23%
CN1CCc2nc(SCc3cccc(Br)c3)c(C#N)cc2C1	-11.7%
CN(CCC(=O)Nc1cc(S(=O)(=O)N(C)C)ccc1Cl)CC(=O)Nc1ccc(F)cc1	-50.1%
CCN(CC)P(=O)(c1ccccc1)c1c(C)nc2ccccn12 (stereo not drawn)	-3.24%
CCOC(=O)Cn1cc(C#N)c(=O)[nH]c1=O	-17.8%
COc1ccc(CN2CC(=O)N3[C@H]4c5ccccc5OC[C@@H]4[C@H](c4ccccc4)[C@]3(C)C2=O)cc1	15.3%
Brc1ccc(CNCc2cccs2)cc1	-55.1%
O=P(O)(CCc1ccccn1)CN1CCOCC1	6.28%
O=c1c2c(-c3ccc([N+](=O)[O-])cc3)csc2nc2n1CCCCC2	-34.6%

SMILES	hERG current change (%, negative = inhibition) at 10uM
CC(C)/C=C/CN1CCC(Oc2ccc(C(=O)N3CCCC3)cc2)CC1	-35.3%
O=C(c1cc(Cl)nc2ccccc12)N1CCN(Cc2ccc3c(c2)OCO3)CC1	-37.9%
O=C(COC(=O)COc1cccc(C(F)(F)F)c1)NC(=O)NC1CCCCC1	-1.9%
CCOc1ccccc1C(=O)NC1CCN(CC(=O)Nc2cc(OC)ccc2OC)CC1	-77.2%
Cc1ccc(NC(=O)CCSc2nnc3ccccn23)cc1	2.6%
COc1ccccc1C(=O)Nc1ccccc1N1CCN(S(C)(=O)=O)CC1	-62%
Nc1nc2n(n1)C(c1ccccc1Cl)CC(c1ccc(F)cc1)N2 (stereo not drawn)	-25.1%
CCCC(=O)Nc1cccc(NC(=O)c2ccc([N+](=O)[O-])cc2Cl)c1	-14.5%
O=C(CCCn1c(=S)[nH]c2ccccc2c1=O)N1CCCCC1	-10.4%
O=C(CN1C(=O)NC(c2ccccc2)(c2ccccc2)C1=O)N1CCOCC1	0.969%
CCC(C)n1c(=N)c(C#N)cc2c(=O)n3cc(C)ccc3nc21 (stereo not drawn)	-70.9%
C/C(CC(=O)Nc1ccccc1Cl)=N\NC(=O)C(=O)NCCO	6.65%
COc1ccc(/C=N/NC(=O)CN2CCCC2)cc1	-14.8%
COC(=O)C1=C(C(=O)OC)C(c2ccccc2O)c2sc(=O)[nH]c2S1 (stereo not drawn)	-55.9%
O=C(CN(Cc1ccco1)S(=O)(=O)c1cccs1)Nc1ccccc1C(F)(F)F	-32.8%
O=C(Nc1ccc2c(c1)OCCO2)C1CCCN(S(=O)(=O)Cc2ccccc2)C1 (stereo not drawn)	-11%
O=C(N/C(=C\c1ccc(Br)cc1)C(=O)N1CCOCC1)c1ccccc1Cl	-2.31%
CCOC(=O)c1c(NC(=O)c2cccnc2)sc(C(C)=O)c1C	-5.09%
CCn1c(C(=O)N2CCC(C(=O)NCc3ccc(OC)cc3)CC2)cc2sccc21	-41.9%
CN(C)c1nnnn1-c1ccc(Cl)cc1Cl	0.276%
N#CC1=C(N)N(c2ccccc2Sc2ccccc2)C(=O)C1	3.4%

SMILES	hERG current change (%, negative = inhibition) at 10uM
COC(=O)C1CCN(C(=O)COC(=O)c2n[nH]c3ccccc23)CC1	10.8%
Cc1ccc(C)c(OCc2cc(C(=O)N3C[C@@H](C)O[C@@H](C)C3)no2)c1	4.95%
CC(C)=CCCC(C)CN(C)CCc1ccccn1 (stereo not drawn)	-65.4%
O=C1NC(=O)/C(=C\c2ccc(Sc3ccc(Cl)cc3)o2)N1	2.37%
CC1CCN(c2nc3ccccc3nc2C(C#N)C(=O)NC2CCCCC2)CC1 (stereo not drawn)	10.1%
CC1CCN(CCCNC(=O)c2ccc3c(Cl)c4c(nc3c2)CCCC4)CC1	-40.9%
COc1cnc(-c2ccccn2)nc1N(C)c1ccccc1	14.2%
COc1ccc(-c2csc(N(CCCN(C)C)C(=O)c3ccc(C)cc3)n2)cc1.Cl	-68.2%
Cc1cccc(NC(=O)/C(=C\c2cccs2)NC(=O)c2ccccc2)c1	-51.7%
CC(=O)Nc1ccc(S(=O)(=O)Nc2cc3c(cc2C(C)=O)OCO3)cc1	20.7%
Cc1cc(C)c2nc(N3CCN(C(=O)c4ccco4)CC3)sc2c1	-28.5%
Cc1cc([N+](=O)[O-])ccc1NC(=O)CN1CCN(Cc2ccccc2)CC1	-73.9%
O=C(CCCn1c(SCC(=O)NCCc2ccccc2)nc2ccccc2c1=O)NCC1CCCO1 (stereo not drawn)	-22.8%
Cl.OC(COC(c1ccc(Cl)cc1)c1ccc(Cl)cc1)CN1CCc2ccccc2C1 (stereo not drawn)	-61.6%
CCCn1cnc2cc(NCc3cccs3)ccc21	-10.9%
O=C1CC(N2CCN(c3ccccn3)CC2)C(=O)N1CC(c1ccccc1)c1ccccc1 (stereo not drawn)	-64%
Fc1ccc(CN2CCCCCCC2)cc1F	-24%
COc1ccc(NC(=O)CN(C)CCOc2ccc(Cl)cc2)cc1OC.O=C(O)C(=O)O	-17.4%
Cc1noc(C)c1COc1ccc(C(=O)OCC(N)=O)cc1	18%
CCOC(=O)c1sc(NC(=O)c2sc(C)nc2C)nc1C	-4.49%
O=C(CSc1nccc(=O)[nH]1)Nc1cccc(S(=O)(=O)N2CCOCC2)c1	4.22%
